Measured values published in PubChem BioAssay (Tox21).
Values joined by “and” are separate entries in the source; they are usually repeats but may differ in a detail not shown here. Equal entries are not always repeated. Inconclusive results are not listed. Entries that show only a call come without a potency. Active and inactive are the calls of the source. Calls come from the whole dose curve; as a rule, active = well fitted cell-killing curve with a large enough effect in the repeat runs; inconclusive = weak or mixed curves, or effect the other way; inactive = flat fitted curve, though single readings scatter.
Potency is the fitted concentration of half-maximal effect.

Assay: qHTS assay to identify small molecule agonists of the sonic hedgehog signaling (Shh) pathway - cell viability counter screen (AID 1259366); note: nearly all actives have a fitted effect of over 50% in size
Details: NIH/3T3 Gli1-Luc viability, CellTiter-Fluor, 24 h; series mostly up to 92.4 µM
Description: National Center for Advancing Translational Sciences [NCATS]
NIH Chemical Genomics Center [NCGC]
U.S. Environmental Protection Agency [EPA]
National Institutes of Environmental Health Sciences [NIEHS]
National Toxicology Program [NTP]
U.S. Food and Drug Administration [FDA]
The sonic hedgehog (Shh) pathway is essential for normal embryonic development. Dysregulation of the Shh pathway can cause severe developmental defects in organs. Therefore chemicals that interfere with the pathway are potential developmental toxicants. A cell line designated 3T3Gli1-Luc (DMB/OARSA/CFSAN/FDA, Laurel, MD), a NIH/3T3 derived clone containing stably integrated Gli1-Luc reporter is used to detect chemical interference of the Shh pathway, by changes in the expression of the firefly Luc gene under the control of the Gli1 transcriptional response element. This cell line was used to screen Tox21 libraries for identifying and prioritizing the potential developmental toxicants that interfere Shh pathway. The cytotoxicity of the compounds was tested in parallel by measuring the cell viability using CellTiter-Fluor assay system (Promega, Madison, WI) in the same wells.
Tox21 Assay Protocol Summary:
3T3 Gli1-Luc cells were dispensed at 2,000 per well in 5uL of culture medium into white solid bottom 1536-well plates (Greiner Bio-One, Monroe, NC) using a Multidrop Combi (Thermo Scientific, Waltham, MA) dispenser. The assay plates were incubated at 37 C and 5% CO2 for 4hr, and then 23nL of compounds dissolved in DMSO and positive control were transferred using a Pintool station (Wako, San Diego, CA). The assay plates were incubated at 37C and 5% CO2 for 24hr. For viability read, after 23hr of compound treatment, 1uL of CellTiter-Fluor reagent (Promega Corporation, Madison, WI) was added to each well of the assay plates using Flying Reagent Dispenser (FRD, Aurora Discovery, San Diego, CA) and incubated the assay plates at 37C for 1hr. The fluorescence signal was quantified using a ViewLux plate reader (Perkin Elmer, Shelton, CT).
With `CC(C)[C@H](C(=O)O[C@H](C#N)c1cccc(Oc2ccccc2)c1)c1ccc(Cl)cc1` the Potency was “inactive”. For `CCCCOP(=O)(CCCC)OCCCC`, the Potency was “inactive”. In the case of `N#CCCSCCC#N`, the Potency is reported as “inactive”. With `Cc1ccc(OP(=O)(Oc2ccccc2)Oc2ccccc2)cc1` the Potency was “inactive”. In the case of `NNC(=O)c1ccccc1`, the Potency is reported as “inactive”. For `CCOCn1c(-c2ccc(Cl)cc2)c(C#N)c(Br)c1C(F)(F)F`, the Potency was “inactive”. For `Oc1ccc(C(=C(Cl)Cl)c2ccc(O)cc2)cc1`, the Potency was “inactive”. With `CN(C)[C@@H]1C(=O)C(C(N)=O)=C(O)[C@@]2(O)C(=O)C3=C(O)c4c(O)ccc(Cl)c4[C@@](C)(O)[C@H]3C[C@@H]12` the Potency was “inactive”. For `COc1cccc2c1C(=O)c1c(O)c3c(c(O)c1C2=O)C[C@@](O)(C(=O)CO)CC3OC1CC(N2CCOC(OC)C2)C(O)C(C)O1` (stereo not given in full), the Potency was 0.237 µM (active). With `ClC(Cl)=C(c1ccc(Cl)cc1)c1ccc(Cl)cc1` the Potency was “inactive”. For `C[C@@H]1CC[C@@]2(OC1)O[C@H]1[C@@H](O)[C@H]3[C@@H]4CC[C@H]5C[C@@H](O[C@@H]6O[C@H](CO)[C@H](O[C@@H]7O[C@H](CO)[C@@H](O)[C@H](O[C@@H]8OC[C@@H](O)[C@H](O)[C@H]8O)[C@H]7O[C@@H]7O[C@H](CO)[C@@H](O)[C@H](O[C@@H]8O[C@H](CO)[C@@H](O)[C@H](O)[C@H]8O)[C@H]7O)[C@H](O)[C@H]6O)[C@H](O)C[C@]5(C)[C@H]4CC[C@]3(C)[C@H]1[C@@H]2C`, the Potency was 32.5 µM (active). For `O=C(O)COc1nc(Cl)c(Cl)cc1Cl`, the Potency was “inactive”. For `[Hg+2].[I-].[I-]`, the Potency was 2.43 µM (active). With `COc1ccc(OC)c(C=O)c1` the Potency was “inactive”. For `O=C1c2ccccc2C(=O)C1C(=O)C(c1ccccc1)c1ccc(Cl)cc1` (stereo not given), the Potency was “inactive”. For `ClC1=C(Cl)[C@]2(Cl)[C@@H]3[C@@H](Cl)[C@H](Cl)C[C@@H]3[C@@]1(Cl)C2(Cl)Cl`, the Potency was “inactive”. In the case of `ClC1=C(Cl)C2(Cl)C3C(Cl)C(Cl)CC3C1(Cl)C2(Cl)Cl` (stereo not given), the Potency is reported as 43.1 µM (active) and 61.1 µM (active). For `Cc1cc(SCc2sc(-c3ccc(C(F)(F)F)c(F)c3)nc2C)ccc1OCC(=O)O`, the Potency was 43.3 µM (active). In the case of `O=c1c(C2CC(c3ccc(-c4ccc(Br)cc4)cc3)Cc3ccccc32)c(O)sc2ccccc12` (stereo not given), the Potency is reported as “inactive”. In the case of `O=C(CCl)C(Cl)Cl`, the Potency is reported as 17.4 µM (active). In the case of `C[C@]12CC[C@H]3[C@@H](CCC4=CC(=O)CC[C@@]43C)[C@@H]1CC[C@@H]2O`, the Potency is reported as “inactive”. With `C=CC(=O)OCCCCOC(=O)C=C` the Potency was 61.1 µM (active). With `CCC(C)(C)C(=O)OC1=C(c2ccc(Cl)cc2Cl)C(=O)OC12CCCCC2` the Potency was “inactive”. In the case of `ClC(Cl)=C(Cl)Cl`, the Potency is reported as “inactive”. With `C[C@@H]1O[C@@H](O[C@@H]2C=C3CC[C@@H]4[C@H](CC[C@]5(C)[C@@H](c6ccc(=O)oc6)CC[C@]45O)[C@@]3(C)CC2)[C@H](O)[C@H](O)[C@H]1O` the Potency was “inactive”. With `CCCCCCCCCCCCCN1CC(C)OC(C)C1` (stereo not given) the Potency was “inactive”. For `CN(C)C(=S)[S-].CN(C)C(=S)[S-].[Cu+2]`, the Potency was 2.64 µM (active). In the case of `CC(C)[C@H](C(=O)OC(C#N)c1cccc(Oc2ccccc2)c1)c1ccc(OC(F)F)cc1` (stereo not given in full), the Potency is reported as “inactive”. With `CCS(=O)(=O)c1cccnc1S(=O)(=O)NC(=O)Nc1nc(OC)cc(OC)n1` the Potency was “inactive”. In the case of `Clc1ccc(-c2ccc(Cl)c(Cl)c2Cl)c(Cl)c1Cl`, the Potency is reported as “inactive”. For `Cn1[nH]nnc1=S`, the Potency was “inactive”. In the case of `N#CCCO`, the Potency is reported as “inactive”. In the case of `Cc1cc(Cl)ccc1O[C@H](C)C(=O)O`, the Potency is reported as “inactive”. In the case of `N#CCCC(Br)(C#N)CBr` (stereo not given), the Potency is reported as 27.3 µM (active). For `ClC1=C(Cl)[C@]2(Cl)[C@@H]3[C@@H](Cl)[C@@H](Cl)C[C@@H]3[C@@]1(Cl)C2(Cl)Cl`, the Potency was “inactive”. In the case of `O=[N+]([O-])c1ccc2ccc3cccc4ccc1c2c34`, the Potency is reported as “inactive”. In the case of `CCOC(=O)c1ccccc1S(=O)(=O)NC(=O)Nc1nc(Cl)cc(OC)n1`, the Potency is reported as “inactive”. In the case of `COc1ccc(/C(=C/C(=O)N2CCOCC2)c2ccc(Cl)cc2)cc1OC`, the Potency is reported as “inactive”. With `COP(=S)(OC)Oc1cc(Cl)c(Br)cc1Cl` the Potency was “inactive”. For `COc1cc(N)c(Cl)cc1C(=O)NC1CN2CCC1CC2` (stereo not given), the Potency was “inactive”.
